Reference: article PMC7826789 (International Journal of Molecular Sciences, 2021)

The molecules below were run on VRK2. Settings: Compound Concentration (nM):1000.
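Further: KINOMEscan scanMAX binding as percent activity remaining versus control; lower means stronger binding.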

SMILES | Percent Control [%]
COc1cc(N2CCN(C(C)C)CC2)ccc1Nc1nc(Nc2ccc(F)cc2C(=O)NC[C@@H](O)CO)c2cc[nH]c2n1 [GSK1392956A] | 68
Nc1ncnc2occ(-c3ccc(NC(=O)Nc4cc(C(F)(F)F)ccc4F)cc3)c12 [GW770249X] | 100
NS(=O)(=O)c1ccc(N/N=C2\C(=O)Nc3ccc(C(=O)NCc4ccncc4)cc32)cc1 [GW300657X] | 74
COc1cccc(-c2c[nH]c3c(N/N=C/c4ccncc4)ncnc23)c1 [GW814408X] | 100
COc1ccc2c(-c3ccnc(Nc4cccc(OC(F)(F)F)c4)n3)cnn2n1 [GW810372X] | 95
CCS(=O)(=O)c1ccc(OC)c(Nc2ncc(-c3cccc(OC)c3)o2)c1 [GW580509X] | 100
Cl.O=C(Nc1ccc(Oc2ccc3[nH]c(NC(=O)c4ccco4)nc3c2)cc1)Nc1cc(C(F)(F)F)ccc1F [GW683134A] | 100
CCn1c(-c2nonc2N)nc2c(C#CC(C)(C)O)nc(OCCNC)cc21.Cl [GSK949675] | 67
COc1cccc(-n2ncc3c(N/N=C/c4ccncc4)ncnc32)c1 [GW784752X] | 85
COc1ccccc1-c1cc(/C=C2\C(=O)Nc3ncc(Br)cc32)cc(Br)c1O [GW442130X] | 89
Cl.O=C(O[C@H]1CN[C@H](C#Cc2cc3ncnc(Nc4ccc5c(cnn5Cc5ccccc5)c4)c3s2)C1)N1CCOCC1 [GSK200398A] | 87
COc1cc2ncn(-c3cc(O[C@H](C)c4ccccc4Cl)c(C(N)=O)s3)c2cc1OC [GSK237701A] | 80
